{"source": "PubChem BioAssay (NCI)", "note": "This is part of a sample that, as a whole, favours compounds with a hit. Of some 83,000 tested, about 20% had one in any assay.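 96-well plates, one dose, 48 hours. Percent growth reported; active if below 10.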 Unmarked numbers belong to inactive results. The source made the active and inactive calls."}
{"system": "NCI-H460 lung", "assay": "NCI-60 one-dose screen, 48 h (100 = growth as untreated, 0 = no growth, -100 = all killed)", "conditions": "10 µM unless noted", "protocol": "Growth inhibition of the NCI-H460 human Non-Small Cell Lung tumor cell line is measured as a screen for anti-cancer activity. Cells are grown in 96 well plates and exposed to the test compound for 48 hours. Compounds are tested at a single concentration, which is 10^-5 M for most compounds. The reported endpoint is percent growth (GI% or GIPRCNT), where numbers from 0 - 100% represent growth inhibition, and numbers from -100% - 0 represent cell death. For example, a value of 40 represents 60% growth inhibition. A value of 0 means no net growth occurred over the course of the experiment. A value of -40 indicates 40% of cells at the beginning of the experiment died by the end of the experiment. A value of -100 means all cells are dead at the end of the experiment.\nNCI-60 Human Tumor Cell Lines Screen was performed using the standard one-dose NCI protocol, which is described in more detail at https://dtp.cancer.gov/discovery_development/nci-60/default.htm.\nCompounds with GIPRCNT values below 10 were considered active. Activity score was based on GIPRCNT using the following formula: […]\nScore is 0 for GIPRCNT values of 100 or above, 50 for GIPRCNT values of 0, and 100 for GIPRCNT values of -100."}
{"smiles": "CN1CCN(c2nc(-c3cccc4ccccc34)nc3sc4c(c23)CCCCCC4)CC1", "growth": "91.4%"}
{"smiles": "Cc1cccc(C)c1NC(=O)CSC(=S)N1CCN(CCOCCO)CC1", "growth": "114%"}
{"smiles": "C=C(C)[C@@H]1CC[C@]2(C(=O)N3CCN(C)CC3)CC[C@]3(C)[C@H](CC[C@@H]4[C@@]5(C)C/C(=C/c6ccc(C(F)(F)F)cc6)C(=O)C(C)(C)[C@@H]5CC[C@]43C)[C@@H]12", "growth": "97.9%"}
{"smiles": "O=C(NC1=CC(=O)c2ccccc2C1=O)c1ccccc1", "growth": "10.2%"}
{"smiles": "C[C@@H](C(=O)O)c1ccc2c3cc(Cl)ccc3n(Cc3cc(=O)oc4ccc(Cl)cc34)c2c1", "growth": "111%"}
{"smiles": "CN1CCN(c2ccc3nc(-c4[nH]ncc4Nc4ncnc5[nH]ccc45)[nH]c3c2)CC1", "growth": "21%"}
{"smiles": "Cc1nn(-c2ccc(Br)cc2)c2nc3[nH]c(=O)[nH]c(=O)c3nc12", "growth": "108%"}
{"smiles": "Cc1ccsc1-c1ccc2c(c1)COC2(CCCN(C)C)c1ccc(F)cc1", "note": "(stereo not given)", "growth": "10.3%"}
{"smiles": "CC1(C)c2ccccc2C(=O)C1(Br)Cc1ccccc1", "note": "(stereo not given)", "growth": "96.8%"}
{"smiles": "C#Cc1cccc(NC(=O)C2CCCN(C(=O)CCl)C2)c1", "note": "(stereo not given)", "growth": "97.5% [8.25 µM]"}
{"smiles": "COc1cccc(-c2nn(-c3ccccc3)cc2-c2ccnc(NCCNS(=O)(=O)c3ccccc3)c2)c1", "growth": "28.6%"}
{"smiles": "Oc1ccc(CCC2CCCC(CCc3ccc(OCCF)cc3)N2)cc1", "note": "(stereo not given)", "growth": "102%"}
{"smiles": "COc1ccc(C2CC(=O)c3c(nc4ccc(Cl)cc4c3N)C2)cc1", "note": "(stereo not given)", "growth": "104%"}
{"smiles": "Cn1cc(-c2nc(-c3c[nH]c4ncccc34)cs2)c2ccccc21", "growth": "35.8%"}
{"smiles": "COc1cccc(-c2nn(-c3ccccc3)cc2-c2ccnc(NCCCO)c2)c1", "growth": "18.4%"}
{"smiles": "COc1cc(-c2cc3ncccc3c3[nH]c(=O)c4cccnc4c23)cc(OC)c1OC", "growth": "8.58% (active)"}
{"smiles": "CCOc1ccc(NC(=O)c2ccccc2-c2ccccc2C(=O)O)cc1", "growth": "113%"}
{"smiles": "CC/C(=N/NC(N)=O)c1ccccc1", "growth": "108%"}
{"smiles": "COc1cc2c3c(c4c5ccccc5[nH]c4c2c(OC)c1OC)C(=O)N(O)C3=O", "growth": "26.9%"}
{"smiles": "C=C(C)[C@@H]1CC[C@]2(C(=O)N3CCCNCC3)CC[C@]3(C)[C@H](CC[C@@H]4[C@@]5(C)CCC(=O)C(C)(C)[C@@H]5CC[C@]43C)[C@@H]12", "growth": "97.7%"}
{"smiles": "CCC(CC)C(=O)OC(C)COc1ccc(C(C)(C)C)cc1", "note": "(stereo not given)", "growth": "106%"}
{"smiles": "Cc1cc(C=O)c(C)c2c1[nH]c1ccccc12", "growth": "76.1%"}
{"smiles": "NCCn1cc(-c2nc(-c3c[nH]c4ncccc34)cs2)c2ccccc21", "growth": "89.8%"}
{"smiles": "NC(=O)NCC1CCCCC1", "growth": "105%"}
{"smiles": "Cc1csc(-c2ccc3c(c2)COC3(CCCN(C)C)c2ccc(F)cc2)c1", "note": "(stereo not given)", "growth": "-45.7% (active)"}
{"smiles": "Nc1c(Cl)cc(N=Nc2ccccc2)cc1Cl", "growth": "65.1%"}
{"smiles": "Cc1ccc(N(CC(=O)Nc2ccc(S(=O)(=O)N3CCC(N4CCCC4)CC3)cc2)S(=O)(=O)c2ccc(Cl)cc2)cc1", "growth": "-58.5% (active)"}
{"smiles": "Oc1ccccc1/C=N\\NC(=S)Nc1ccc(F)cc1", "growth": "4.08% (active)"}
{"smiles": "O=C1c2cccc3cccc(c23)C(=O)N1CC#Cc1ccc2c3c(cccc13)C(=O)N(CCN1CCNCC1)C2=O", "growth": "73.1%"}
{"smiles": "O=C1C=Cc2ncccc2C1=O", "growth": "111%"}
{"smiles": "COc1ccc(C(=O)/C=C/c2cc(-c3cc(OC)c(OC)c(OC)c3)n[nH]2)cc1OC", "growth": "-17.4% (active)"}
{"smiles": "O=[N+]([O-])c1ccc(/C=N\\Nc2ccccc2)cc1", "growth": "76.7%"}
{"smiles": "COc1ccc(C(=O)c2cc(OC)c(OC)c(OC)c2)cc1/C=C/C(=O)c1cc(OC)c(OC)c(OC)c1", "growth": "83.7%"}
{"smiles": "COc1ccc(/C=C/C(=O)c2ccc([N+](=O)[O-])cc2)cc1", "growth": "110%"}
{"smiles": "O=c1[nH]c(=S)[nH]c2nc[nH]c12", "growth": "112%"}
{"smiles": "O=S(=O)(NCCNc1cc(-c2cn(-c3ccccc3)nc2-c2cccc(O)c2)ccn1)c1ccc(C(F)(F)F)cc1", "growth": "42.3%"}
{"smiles": "NC1=NN=C2N(N)C(=O)c3cnn(-c4ccccc4)c3N2c2nc(-c3ccccc3)cc(-c3ccccc3)c21", "growth": "103%"}
{"smiles": "Cc1ccc(Sc2sc(-c3ccccc3)nc2[P+](c2ccccc2)(c2ccccc2)c2ccccc2)cc1", "growth": "-19.1% (active)"}
{"smiles": "COc1ccc(NC(=O)c2ccoc2COc2ccccc2)cc1", "growth": "106%"}
{"smiles": "COc1ccc(NC(=S)N/N=C/c2ccccc2SSCCC(=O)OC[C@H]2O[C@H](O)[C@H](O)[C@@H](O)[C@@H]2O)cc1", "growth": "26.6%"}
